# Experimental data as given in PubChem BioAssay (NCI).
# The panel holds about 79,000 compounds, 15% with a hit somewhere; the sample as a whole holds those more often. Values without a mark were called inactive. Active and inactive are the calls of the source. Rule as the data show it: active = growth inhibition above about 70%; inactive = the rest.
# Key:
# [1] = NCI Yeast Anticancer Drug Screen. Data for the rad52 strain (AID 147);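 also: 0% = growth of vehicle-treated control cultures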; settings: S. cerevisiae rad52 mutant growth inhibition, hits give high values
# Procedure, shortened: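 The repair-mutant yeast strain was incubated with compounds, then growth was read and inhibition derived relative to vehicle.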
# [2] = NCI Yeast Anticancer Drug Screen. Data for the wt1 strain (AID 149);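 also: 0% = growth of vehicle-treated wt1 cultures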; settings: S. cerevisiae wt1 strain (SPY 50644) growth inhibition, hits give high values
# Procedure, shortened: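 The wt1 strain was treated with compounds, and growth was compared with vehicle-treated cultures to give inhibition.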
# [3] = NCI Yeast Anticancer Drug Screen. Data for the rad50EPP+ strain (AID 151);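 also: 0% = growth of vehicle-treated control cultures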; settings: S. cerevisiae rad50 mutant strain, hits give high values
# Procedure, shortened: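 Vehicle-normalised growth inhibition; rad50EPP+ yeast strain, altered in DNA damage repair, compound-treated.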
# [4] = NCI Yeast Anticancer Drug Screen. Data for the mgt1 strain (AID 153); settings: S. cerevisiae mgt1 mutant growth inhibition, hits give high values
# Procedure, shortened: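 Vehicle-normalized growth inhibition is determined in mgt1 yeast, a strain selected for a defined alteration in DNA repair or cell cycle control.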
# [5] = NCI Yeast Anticancer Drug Screen. Data for the rad50 strain (AID 155);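 also: 0% = growth of vehicle-only cultures of the same strain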; settings: S. cerevisiae rad50 strain growth inhibition, hits give high values
# Procedure, shortened: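 Cells are treated with compound, grown, and their growth is then scored against vehicle-only cultures of the same repair-deficient yeast strain.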
# [6] = NCI Yeast Anticancer Drug Screen. Data for the mec2-1 strain (AID 157); settings: S. cerevisiae mec2-1 strain, hits give high values
# Procedure, shortened: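 Mutant yeast (mec2-1) grown with compound; growth inhibition relative to vehicle control reported.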
# [7] = NCI Yeast Anticancer Drug Screen. Data for the rad14 strain (AID 159);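 also: 0% = growth of vehicle-treated control cultures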; settings: S. cerevisiae rad14 strain growth inhibition, hits give high values
# Procedure, shortened: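 Readout: yeast growth inhibition, referenced to vehicle-only cultures. Strain bears a defined alteration in DNA damage repair.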
# [8] = NCI Yeast Anticancer Drug Screen. Data for the sgs1 mgt1 strain (AID 161);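 also: 0% = growth of cultures given vehicle only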; settings: S. cerevisiae sgs1 mgt1 strain, hits give high values
# Procedure, shortened: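 Percent growth inhibition was derived by comparing compound-exposed mutant yeast with vehicle-exposed cultures. The strain carries alterations in DNA damage repair.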
# [9] = NCI Yeast Anticancer Drug Screen. Data for the CLN2oe strain (AID 163);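 also: 0% = growth of vehicle-only control cultures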; settings: S. cerevisiae CLN2oe strain, hits give high values
# Procedure, shortened: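 Compounds are applied to yeast harbouring a defined cell-cycle control change; reduced growth compared with vehicle-treated controls gives the value.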
# [10] = NCI Yeast Anticancer Drug Screen. Data for the cln2 rad14 strain (AID 165);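 also: 0% = growth equal to vehicle treated cultures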; settings: S. cerevisiae cln2 rad14 strain, hits give high values
# Procedure, shortened: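 Readout is yeast growth inhibition versus vehicle-treated controls, using a strain with cln2 and rad14 alterations exposed to compound.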
# [11] = NCI Yeast Anticancer Drug Screen. Data for the bub3 strain (AID 167); settings: S. cerevisiae bub3 mutant strain, hits give high values
# Procedure, shortened: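 Part of a panel of yeast mutants defective in DNA damage repair or cell cycle regulation. Each strain is grown with compound, and inhibition is calculated relative to solvent-treated cultures.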
# [12] = NCI Yeast Anticancer Drug Screen. Data for the wt2 strain (AID 169);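 also: 0% = growth of vehicle-treated yeast cultures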; settings: S. cerevisiae wt2 strain growth inhibition, hits give high values
# Procedure, shortened: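 Against vehicle-treated controls, the growth of yeast exposed to each compound was compared, and the inhibition was recorded.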
# [13] = NCI Yeast Anticancer Drug Screen. Data for the mlh1 strain (AID 171);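 also: 0% = growth of vehicle-treated control cultures of the same strain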; settings: S. cerevisiae mlh1 strain growth inhibition, hits give high values
# Procedure, shortened: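 Measured: yeast growth. Reference: vehicle-treated controls. Organism: strain with a defined alteration affecting DNA damage repair or cell cycle control, treated with compound.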
# [14] = NCI Yeast Anticancer Drug Screen. Data for the sgs1 strain (AID 173);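 also: 0% = growth of vehicle-only control cultures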; settings: S. cerevisiae sgs1 mutant, hits give high values
# Procedure, shortened: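 Each compound was added to cultures of the altered yeast strain. Growth was recorded, and inhibition was derived by comparison with vehicle controls.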
# [15] = NCI Yeast Anticancer Drug Screen. Data for the mlh1 rad18 strain (AID 175); settings: S. cerevisiae mlh1 rad18 strain growth inhibition, hits give high values
# Procedure, shortened: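 Genetically defined yeast (DNA repair-deficient) exposed to compounds; growth inhibition determined relative to vehicle.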
# [16] = at 5.0 µM (retest, dose inferred, filed as 0.5)
# [17] = at 50.0 µM (retest, dose inferred, filed as 5.0)
structure (smiles),measurement,setting,value
COc1cc2c3c(cccc3c1)C(=O)N(CCN(C)C)C2=O,growth inhibition,[1]; at 1.2 µM,-43%
same,growth inhibition,[1]; at 3.7 µM,-14%
same,growth inhibition,[1]; at 11.0 µM,20%
same,growth inhibition,[1]; at 33.0 µM,55%
same,growth inhibition,[1]; at 100.0 µM,87% (active)
same,growth inhibition,[2]; at 1.2 µM,-6%
same,growth inhibition,[2]; at 3.7 µM,-11%
same,growth inhibition,[2]; at 11.0 µM,-10%
same,growth inhibition,[2]; at 33.0 µM,-1%
same,growth inhibition,[2]; at 100.0 µM,2%
same,growth inhibition,[3]; at 1.2 µM,-23%
same,growth inhibition,[3]; at 3.7 µM,1%
same,growth inhibition,[3]; at 11.0 µM,8%
same,growth inhibition,[3]; at 33.0 µM,34%
same,growth inhibition,[3]; at 100.0 µM,78% (active)
same,growth inhibition,[4]; at 1.2 µM,-24%
same,growth inhibition,[4]; at 3.7 µM,-22%
same,growth inhibition,[4]; at 11.0 µM,-32%
same,growth inhibition,[4]; at 33.0 µM,-23%
same,growth inhibition,[4]; at 100.0 µM,-7%
same,growth inhibition,[5]; at 1.2 µM,10%
same,growth inhibition,[5]; at 3.7 µM,0%
same,growth inhibition,[5]; [16],23%
same,growth inhibition,[5]; at 11.0 µM,29%
same,growth inhibition,[5]; at 33.0 µM,61%
same,growth inhibition,[5]; [17],77% (active)
same,growth inhibition,[5]; at 50.0 µM,71.6% (active)
same,growth inhibition,[5]; at 100.0 µM,88% (active)
same,growth inhibition,[6]; at 1.2 µM,-17%
same,growth inhibition,[6]; at 3.7 µM,-11%
same,growth inhibition,[6]; [16],8%
same,growth inhibition,[6]; at 11.0 µM,-23%
same,growth inhibition,[6]; at 33.0 µM,-19%
same,growth inhibition,[6]; [17],11%
same,growth inhibition,[6]; at 50.0 µM,-5.45%
same,growth inhibition,[6]; at 100.0 µM,9%
same,growth inhibition,[7]; at 1.2 µM,-33%
same,growth inhibition,[7]; at 3.7 µM,-18%
same,growth inhibition,[7]; at 11.0 µM,-24%
same,growth inhibition,[7]; at 33.0 µM,-3%
same,growth inhibition,[7]; at 100.0 µM,-14%
same,growth inhibition,[8]; [16],13%
same,growth inhibition,[8]; [17],23%
same,growth inhibition,[8]; at 50.0 µM,-13.1%
same,growth inhibition,[9]; at 1.2 µM,-5%
same,growth inhibition,[9]; at 3.7 µM,13%
same,growth inhibition,[9]; at 11.0 µM,25%
same,growth inhibition,[9]; at 33.0 µM,34%
same,growth inhibition,[9]; at 100.0 µM,21%
same,growth inhibition,[10]; [16],0%
same,growth inhibition,[10]; [17],3%
same,growth inhibition,[10]; at 50.0 µM,-5.5%
same,growth inhibition,[11]; at 1.2 µM,-13%
same,growth inhibition,[11]; at 3.7 µM,-12%
same,growth inhibition,[11]; [16],21%
same,growth inhibition,[11]; at 11.0 µM,-9%
same,growth inhibition,[11]; at 33.0 µM,-10%
same,growth inhibition,[11]; [17],21%
same,growth inhibition,[11]; at 50.0 µM,-34%
same,growth inhibition,[11]; at 100.0 µM,-4%
same,growth inhibition,[12]; at 1.2 µM,-2%
same,growth inhibition,[12]; at 3.7 µM,1%
same,growth inhibition,[12]; at 11.0 µM,-23%
same,growth inhibition,[12]; at 33.0 µM,-12%
same,growth inhibition,[12]; at 100.0 µM,5%
same,growth inhibition,[13]; at 1.2 µM,-39%
same,growth inhibition,[13]; at 3.7 µM,3%
same,growth inhibition,[13]; at 11.0 µM,-19%
same,growth inhibition,[13]; at 33.0 µM,-9%
same,growth inhibition,[13]; at 100.0 µM,0%
same,growth inhibition,[14]; at 1.2 µM,-21%
same,growth inhibition,[14]; at 3.7 µM,-14%
same,growth inhibition,[14]; at 11.0 µM,-22%
same,growth inhibition,[14]; at 33.0 µM,-15%
same,growth inhibition,[14]; at 100.0 µM,-11%
same,growth inhibition,[15]; [16],42%
same,growth inhibition,[15]; [17],55%
same,growth inhibition,[15]; at 50.0 µM,-50.4%
CCCCN1C(=O)N(c2ccc(OCC)cc2)C2N(CCCC)C1C(C)(C)C2(C)C (stereo unspecified),growth inhibition,[1]; at 1.2 µM,-6%
same,growth inhibition,[1]; at 3.7 µM,-13%
same,growth inhibition,[1]; at 11.0 µM,3%
same,growth inhibition,[1]; at 33.0 µM,30%
same,growth inhibition,[1]; at 100.0 µM,86% (active)
same,growth inhibition,[2]; at 1.2 µM,-3%
same,growth inhibition,[2]; at 3.7 µM,3%
same,growth inhibition,[2]; at 11.0 µM,9%
same,growth inhibition,[2]; at 33.0 µM,19%
same,growth inhibition,[2]; at 100.0 µM,52%
same,growth inhibition,[3]; at 1.2 µM,-7%
same,growth inhibition,[3]; at 3.7 µM,-6%
same,growth inhibition,[3]; at 11.0 µM,7%
same,growth inhibition,[3]; at 33.0 µM,19%
same,growth inhibition,[3]; at 100.0 µM,30%
same,growth inhibition,[4]; at 1.2 µM,-4%
same,growth inhibition,[4]; at 3.7 µM,-7%
same,growth inhibition,[4]; at 11.0 µM,-6%
same,growth inhibition,[4]; at 33.0 µM,-7%
same,growth inhibition,[4]; at 100.0 µM,5%
same,growth inhibition,[5]; at 1.2 µM,-17%
same,growth inhibition,[5]; at 3.7 µM,-18%
same,growth inhibition,[5]; [16],0%
same,growth inhibition,[5]; at 11.0 µM,9%
same,growth inhibition,[5]; at 33.0 µM,35%
same,growth inhibition,[5]; [17],50%
same,growth inhibition,[5]; at 50.0 µM,49.6%
same,growth inhibition,[5]; at 100.0 µM,84% (active)
same,growth inhibition,[6]; at 1.2 µM,-5%
same,growth inhibition,[6]; at 3.7 µM,-4%
same,growth inhibition,[6]; [16],4%
same,growth inhibition,[6]; at 11.0 µM,-5%
same,growth inhibition,[6]; at 33.0 µM,-5%
same,growth inhibition,[6]; [17],62%
same,growth inhibition,[6]; at 50.0 µM,19.9%
same,growth inhibition,[6]; at 100.0 µM,22%
same,growth inhibition,[7]; at 1.2 µM,-1%
same,growth inhibition,[7]; at 3.7 µM,-6%
same,growth inhibition,[7]; at 11.0 µM,-6%
same,growth inhibition,[7]; at 33.0 µM,15%
same,growth inhibition,[7]; at 100.0 µM,72% (active)
same,growth inhibition,[8]; [16],12%
same,growth inhibition,[8]; [17],82% (active)
same,growth inhibition,[8]; at 50.0 µM,65.3%
same,growth inhibition,[9]; at 1.2 µM,-10%
same,growth inhibition,[9]; at 3.7 µM,-9%
same,growth inhibition,[9]; at 11.0 µM,-10%
same,growth inhibition,[9]; at 33.0 µM,-10%
same,growth inhibition,[9]; at 100.0 µM,0%
same,growth inhibition,[10]; [16],-3%
same,growth inhibition,[10]; [17],13%
same,growth inhibition,[10]; at 50.0 µM,21.1%
same,growth inhibition,[11]; at 1.2 µM,-9%
same,growth inhibition,[11]; at 3.7 µM,-7%
same,growth inhibition,[11]; [16],-2%
same,growth inhibition,[11]; at 11.0 µM,-12%
same,growth inhibition,[11]; at 33.0 µM,-11%
same,growth inhibition,[11]; [17],24%
same,growth inhibition,[11]; at 50.0 µM,27.9%
same,growth inhibition,[11]; at 100.0 µM,25%
same,growth inhibition,[12]; at 1.2 µM,-3%
same,growth inhibition,[12]; at 3.7 µM,4%
same,growth inhibition,[12]; at 11.0 µM,12%
same,growth inhibition,[12]; at 33.0 µM,26%
same,growth inhibition,[12]; at 100.0 µM,91% (active)
same,growth inhibition,[13]; at 1.2 µM,-6%
same,growth inhibition,[13]; at 3.7 µM,-11%
same,growth inhibition,[13]; at 11.0 µM,-9%
same,growth inhibition,[13]; at 33.0 µM,-3%
same,growth inhibition,[13]; at 100.0 µM,79% (active)
same,growth inhibition,[14]; at 1.2 µM,-2%
same,growth inhibition,[14]; at 3.7 µM,-2%
same,growth inhibition,[14]; at 11.0 µM,20%
same,growth inhibition,[14]; at 33.0 µM,57%
same,growth inhibition,[14]; at 100.0 µM,95% (active)
same,growth inhibition,[15]; [16],13%
same,growth inhibition,[15]; [17],84% (active)
same,growth inhibition,[15]; at 50.0 µM,54.1%
